# SENP6 inh = inhibitors of human SENP6 protease | inhibition, % at 10 µM | AID 2599 | 330,000 compounds, 1.8% hits | Recombinant SENP6 catalytic domain, aminoluciferin luminescence | Q9GZR1;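 active means inhibition above about 50% at the single tested dose, limit read from the data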
# PPC-1+TRAIL kill = compounds killing PPC-1 cancer cells with TRAIL present (potentiator screen, no TRAIL-free arm); 220,000 compounds, 0.41% hits; PPC-1 cells + TRAIL, ATPLite viability luminescence; cell killing (% activity), % at 4 µM or 5 µM; AID 1443;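 active means cell killing above 50% in the first pass at 4 µM, then a duplicate retest at 5 µM averaging 50% or more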
# SENP8 block-1 = blocks human SENP8 cleavage of Nedd8 substrate; Q96LD8; recombinant SENP8, Nedd8 substrate fluorescence; inhibition, % at 20 µM; 360,000 compounds, 0.64% hits; in the data active means inhibition mostly above about 40%, no sharp cut-off; inactive means mostly below about 27%
# Target sequence (Q96LD8 whole entry, looked up): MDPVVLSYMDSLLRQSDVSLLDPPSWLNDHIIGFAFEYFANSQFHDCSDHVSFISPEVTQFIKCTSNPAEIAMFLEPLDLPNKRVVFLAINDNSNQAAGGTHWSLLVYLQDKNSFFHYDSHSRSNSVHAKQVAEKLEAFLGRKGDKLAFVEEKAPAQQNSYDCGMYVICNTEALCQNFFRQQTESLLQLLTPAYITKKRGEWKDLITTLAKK
# SENP8 block-2 = blocks the human protease SENP8. 330,000 compounds, 1.2% hits. purified SENP8, Z-RLRGG-aminoluciferin cleavage, luminescence. inhibition, % at 10 µM; in the data active means inhibition above about 50%
# SENP7 inh = blocks the human protease SENP7 | recombinant SENP7, Z-RLRGG-aminoluciferin luminescence, 40 min | 330,000 compounds, 1.5% hits | inhibition, % at 5 µM;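 active means inhibition above about 50% at the single test dose, limit read from the data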
# Target sequence (Q9BQF6 706-1050 limits assumed): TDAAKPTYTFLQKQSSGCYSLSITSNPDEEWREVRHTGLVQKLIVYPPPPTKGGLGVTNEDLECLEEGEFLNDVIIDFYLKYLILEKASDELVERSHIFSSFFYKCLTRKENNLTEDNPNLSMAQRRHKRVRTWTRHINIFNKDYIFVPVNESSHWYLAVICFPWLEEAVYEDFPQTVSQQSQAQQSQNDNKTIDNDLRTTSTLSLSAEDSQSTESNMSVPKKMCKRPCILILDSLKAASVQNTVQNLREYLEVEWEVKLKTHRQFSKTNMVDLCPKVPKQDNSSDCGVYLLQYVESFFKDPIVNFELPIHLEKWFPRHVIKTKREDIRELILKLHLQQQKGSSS
# C8 TRAIL sens = caspase-8 TRAIL sensitization; NB7+C8 cells + TRAIL, ATPlite viability luminescence; 360,000 compounds, 1% hits; inhibition (viability loss, TRAIL sensitization), % at 10 µM; AID 624354;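 active means compounds causing at least 50% loss of cell viability in the single-dose screen, relative to plate controls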
# SENP8 conf = confirmation of human SENP8 protease inhibitors. inhibition, % at 12.5 µM. 6,200 compounds, 40% hits. Recombinant SENP8, Z-RLRGG-aminoluciferin luminescence, 60 min. shares compounds with SENP7 inh;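 active means mean inhibition across replicates above about 50%, limit read from the data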
# SENP6 confirm = confirmation of human SENP6 protease inhibitors; shares compounds with SENP7 inh; recombinant SENP6, Z-RLRGG-aminoluciferin luminescence; inhibition, % at 12.5 µM; 6,200 compounds, 58% hits; AID 488915
# SENP7 confirm = confirmation of human SENP7 protease inhibitors. shares compounds with SENP7 inh. recombinant SENP7, Z-RLRGG-aminoluciferin luminescence, 40 min. inhibition, % at 12.5 µM. 6,200 compounds, 69% hits
# Casp3 SENP sel = caspase-3 inhibition (SENP selectivity assay); shares compounds with SENP7 inh; inhibition, % at 12.5 µM; 6,200 compounds, 60% hits; purified caspase-3, Z-DEVD-aminoluciferin luminescence, 60 min;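 active means mean inhibition above about 50%, limit read from the data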
# SENP luc ctr = luminescence interference (SENP counter-screen); inhibition, % at 12.5 µM; 6,200 compounds, 39% hits; AID 488919; Pre-incubated SENP8/Z-RLRGG-aminoluciferin, luciferase luminescence interference; shares compounds with SENP7 inh;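 active means mean inhibition above about 50% when retested at one dose, limit read from the data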
# Hits are given with their value; i = inactive; nt = not tested or not shown. Compounds with a hit are over-represented: about 3% of the library has one in this group of screens.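 How the source made its calls, unless noted: active means mean inhibition above about 50% in the one-dose retest (limit read from the data); inactive means the rest.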
SMILES,SENP6 inh,PPC-1+TRAIL kill,SENP8 block-1,SENP8 block-2,SENP7 inh,C8 TRAIL sens,SENP8 conf,SENP6 confirm,SENP7 confirm,Casp3 SENP sel,SENP luc ctr
COc1cccc(C(=O)Nc2nc3ccccc3s2)c1,90,nt,i,86,91,i,90,91,99,83,60
O=C(Nc1ccc(NC(=O)C2CC2)nc1)c1cccs1,i,i,i,i,i,i,nt,nt,nt,nt,nt
O=C(CCCn1c(=O)oc2ccccc21)NNC(=O)COc1ccc(F)cc1,i,nt,i,i,i,i,nt,nt,nt,nt,nt
O=c1ccc(=O)n(CCc2ccccn2)[nH]1,nt,nt,i,nt,nt,i,nt,nt,nt,nt,nt
CCCOc1cc2c(C#N)c(N3CCCC3)nc(N)c2c(N)n1,85,nt,i,67,61,i,i,75,i,nt,i
O=C(Nc1nc2ccsc2c(=O)s1)c1ccco1,72,i,i,53,77,i,79,72,94,i,77
O=C(Nc1nc2ccccc2s1)c1ccc(Cl)s1,77,i,i,67,82,i,i,i,51,i,i
Cn1cnc(S(=O)(=O)Nc2cc(-c3ccc(Cl)cc3)nn2C)c1,i,i,i,i,i,i,nt,nt,nt,nt,nt
CCc1ccc(/C(C)=N/NC(=O)c2ccc(-n3cnnn3)cc2)cc1,i,nt,i,i,i,i,nt,nt,nt,nt,nt
CCCCCCOc1ccc(N2C(=O)CC(SCCN)C2=O)cc1 (centres undefined),i,nt,i,i,i,i,nt,nt,nt,nt,nt
CC(=O)Nc1nc2ccc(NC(=O)c3ccco3)cc2s1,i,i,i,i,i,i,nt,nt,nt,nt,nt
CC(=O)Nc1cccc(-c2csc(Nc3ccc(C)cn3)n2)c1,69,i,i,i,58,64,66,64,87,i,i
c1csc(-c2nc(CN3CCSCC3)cs2)c1,80,i,i,74,88,i,80,80,96,94,86
Fc1ccc(-c2csc(Nc3ccccn3)n2)c(F)c1,87,nt,i,87,86,57,72,87,99,68,i
Cc1ccc2nc(SCC(=O)c3c(N)n(C4CC4)c(=O)[nH]c3=O)[nH]c2c1,i,nt,i,i,i,i,nt,nt,nt,nt,nt
Cc1c(C(=O)OCC(=O)Nc2ccc(N3CCOCC3)cc2)oc2ccccc12,i,nt,i,i,i,i,nt,nt,nt,nt,nt
Cc1ccc(C(=O)Nc2nnc(NC(=S)Nc3ccccc3)s2)cc1,i,i,i,i,i,i,nt,nt,nt,nt,nt
COCCCNC(=O)c1cccc2c(-c3cccc(C(N)=O)c3)coc12,nt,nt,i,nt,nt,i,nt,nt,nt,nt,nt
O=C(CCCCCNC(=O)c1ccccc1)N=Nc1c(O)[nH]c2c(Br)cc(Br)cc12,i,i,nt,i,i,nt,nt,nt,nt,nt,nt
Cc1ccc(S(=O)(=O)/N=C(/NC(=S)Nc2ccccc2)c2ccccc2)cc1,73.6,i,i,i,i,i,67.2,65.4,85.8,i,i
CCOC(=O)c1sc(NC(=O)Nc2ccccc2)cc1C,98,60,i,81,89,73,91,91,98,68,72
Cc1nc(NCc2ccccc2)sc1C(=O)Nc1ccccc1,i,i,i,i,i,i,nt,nt,nt,nt,nt
Cc1cc(-c2csc(Nc3ccccn3)n2)ccc1F,75,nt,i,59,67,i,i,76,92,i,i
Oc1ccc(/C(Cc2ccc3ccccc3n2)=N\Nc2ccccc2)c(O)c1,i,i,i,i,i,i,nt,nt,nt,nt,nt
CC1Nc2nc(N(C)C)[nH]c(=O)c2NC1C (centres undefined),nt,i,i,nt,nt,i,nt,nt,nt,nt,nt
SMILES,SENP6 inh,PPC-1+TRAIL kill,SENP8 block-1,SENP8 block-2,SENP7 inh,C8 TRAIL sens,SENP8 conf,SENP6 confirm,SENP7 confirm,Casp3 SENP sel,SENP luc ctr
CCCC(=O)Nc1cccc(-c2nc3cc(C)c(C)cc3o2)c1,i,i,i,i,91,i,i,i,i,i,54
COC(=O)c1sc(NC(=S)NC(=O)c2ccccc2Cl)nc1C,61.5,i,i,i,i,i,i,i,i,i,i
Cc1ccsc1/C=N/Nc1nc(=O)[nH]nc1C,91,i,i,80,89,i,86,87,98,96,71
Cc1nn(C)c(=O)n1-c1ccc(OCc2ccccc2)cc1,74,i,i,i,76,i,55,56,86,90,69
C=C1CCN(c2ccc(C(=O)NCCC)cc2[N+](=O)[O-])CC1,i,nt,i,i,i,i,nt,nt,nt,nt,nt
CCOC(=O)c1ccccc1NC(=O)COC(=O)c1c(CC)noc1C,i,nt,i,i,i,i,nt,nt,nt,nt,nt
Cc1nn(-c2ccccc2)c(Cl)c1/C=N/NC(=O)OC(C)(C)C,i,i,i,i,i,i,nt,nt,nt,nt,nt
COc1cc(C2SCC(=O)N2Cc2ccccc2)ccc1O (centres undefined),i,nt,i,i,i,i,nt,nt,nt,nt,nt
CCc1ccc(/C=C/C(=O)c2ccc(N3CCOCC3)cc2)cc1,i,i,i,i,i,i,nt,nt,nt,nt,nt
Cc1ccc(C(=O)Nc2ccc3c(c2)OCO3)cc1,69,72,i,i,i,74,68,68,90,83,i
CC1(C)CC(=O)C=C(c2cccc(OC(=O)c3ccc(-c4ccccc4)cc3)c2)C1=O,nt,nt,i,nt,nt,i,nt,nt,nt,nt,nt
CCOC(=O)c1sc(NC(=O)Nc2ccccc2Cl)cc1C,95,63,i,95,99,77,95,96,100,89,i
COc1ccc(NC(=O)c2csc3c2CCCC3)cc1,i,i,i,i,50,i,i,i,75,i,i
O=C(CNC(=O)c1cccs1)N/N=C/c1cccc(Cl)c1,i,nt,i,i,i,i,nt,nt,nt,nt,nt
O=C(NCC(c1ccco1)N1CCCC1)c1ccccc1Sc1ccc(C(F)(F)F)cc1[N+](=O)[O-] (centres undefined),i,nt,i,i,i,i,nt,nt,nt,nt,nt
COC(=O)c1sccc1-c1ccc(C(=O)Nc2cccnc2)o1,i,i,i,i,52.5,i,i,i,76.3,59.3,i
COc1ccc(-c2noc(CCCC(=O)N3CCOCC3)n2)cc1,i,i,i,i,i,i,nt,nt,nt,nt,nt
Fc1ccc(/C=N/Nc2nccnc2Cl)cc1,93,nt,i,86,94,i,93,93,100,96,92
CCOc1ccc(-c2csc(NC(=O)c3ccco3)n2)cc1,i,nt,i,i,i,i,nt,nt,nt,nt,nt
O=C(COC(=O)c1ccncc1)Nc1cccc(Cl)c1,i,i,i,i,i,i,nt,nt,nt,nt,nt

# Screening results from PubChem.
